Test results published in paper PMC7862700, “An all-to-all approach to the identification of sequence-specific readers for epigenetic DNA modifications on cytosine”.

Key:
Experiment in all cases: DAPPL (digital affinity profiling via proximity ligation, sequencing); 10 mM Tris-HCl pH 7.5, 50 mM NaCl, 1 mM DTT, 4% glycerol, room temperature, 30 min; GST-TFs on glutathione beads, 16-mer random dsDNA library, 0.1% formaldehyde crosslink after washing; high values mean tight binding
FLI1 = target: T1, FLI1 (Homo sapiens, UniProt Q01543 1-452); details: protein: recombinant; tags: N-terminal GST; dsDNA, one strand shown
T1 sequence: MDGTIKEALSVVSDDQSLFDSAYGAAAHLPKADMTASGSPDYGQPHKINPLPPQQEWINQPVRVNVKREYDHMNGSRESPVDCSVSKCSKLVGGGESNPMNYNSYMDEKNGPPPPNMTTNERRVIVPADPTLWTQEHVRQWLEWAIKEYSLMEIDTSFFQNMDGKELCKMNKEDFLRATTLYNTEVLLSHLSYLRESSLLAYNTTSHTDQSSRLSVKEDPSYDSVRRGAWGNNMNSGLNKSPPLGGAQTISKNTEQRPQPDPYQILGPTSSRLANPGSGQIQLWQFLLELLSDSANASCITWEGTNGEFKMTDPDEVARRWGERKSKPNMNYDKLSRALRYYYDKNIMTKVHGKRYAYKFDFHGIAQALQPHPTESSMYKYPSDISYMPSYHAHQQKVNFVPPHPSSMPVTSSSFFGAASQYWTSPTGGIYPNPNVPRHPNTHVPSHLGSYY
Method in brief: (§1)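 Binding signal is each hexamer's read frequency for a factor divided by its frequency in the tag-only sample. The factors were GST-fused human transcription factors from yeast, captured on glutathione beads, DNA-barcoded and pooled with that sample. Pools were incubated with 200 nmole of a random double-stranded 16-mer DNA library in Tris/NaCl/DTT/glycerol buffer at room temperature for 30 min, then washed, crosslinked with 0.1% formaldehyde, proximity-ligated with BsaI/T4 ligase (1 h, 37 °C), PCR-amplified and sequenced on an Illumina NextSeq500.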

ELK1 = target: T2, ELK1 (Homo sapiens, UniProt P19419 1-428); details: protein: recombinant; tags: N-terminal GST; dsDNA, one strand shown
T2 sequence: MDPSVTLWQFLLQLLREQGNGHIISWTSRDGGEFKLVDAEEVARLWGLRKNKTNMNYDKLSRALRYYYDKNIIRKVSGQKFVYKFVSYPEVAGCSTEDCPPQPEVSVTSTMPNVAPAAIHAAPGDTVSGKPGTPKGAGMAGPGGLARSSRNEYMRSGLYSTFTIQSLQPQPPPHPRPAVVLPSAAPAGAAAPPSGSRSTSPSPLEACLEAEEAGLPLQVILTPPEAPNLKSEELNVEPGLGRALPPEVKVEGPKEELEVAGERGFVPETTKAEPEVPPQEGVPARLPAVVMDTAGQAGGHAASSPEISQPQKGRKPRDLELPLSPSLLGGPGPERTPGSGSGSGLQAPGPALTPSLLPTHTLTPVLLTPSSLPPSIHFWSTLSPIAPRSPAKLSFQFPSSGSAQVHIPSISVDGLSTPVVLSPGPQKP
Method in brief: as §1

GABPA = target: T3, GABPA (Homo sapiens, UniProt Q06546 1-454); details: protein: recombinant; tags: N-terminal GST; dsDNA, one strand shown
T3 sequence: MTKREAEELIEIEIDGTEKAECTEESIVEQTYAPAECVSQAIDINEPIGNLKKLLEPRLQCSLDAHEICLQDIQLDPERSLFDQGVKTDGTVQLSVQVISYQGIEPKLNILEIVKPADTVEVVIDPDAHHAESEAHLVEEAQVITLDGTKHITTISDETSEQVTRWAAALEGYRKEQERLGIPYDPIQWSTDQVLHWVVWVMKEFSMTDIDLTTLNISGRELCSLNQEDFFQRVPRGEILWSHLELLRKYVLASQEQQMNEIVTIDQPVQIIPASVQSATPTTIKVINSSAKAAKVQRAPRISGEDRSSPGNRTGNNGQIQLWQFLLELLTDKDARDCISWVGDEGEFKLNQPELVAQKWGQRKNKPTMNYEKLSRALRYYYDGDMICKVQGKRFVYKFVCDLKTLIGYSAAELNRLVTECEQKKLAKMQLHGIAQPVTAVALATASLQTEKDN
Method in brief: as §1

ERG = target: T4, ERG (Homo sapiens, UniProt P11308 1-479); details: protein: recombinant; tags: N-terminal GST; dsDNA, one strand shown
T4 sequence: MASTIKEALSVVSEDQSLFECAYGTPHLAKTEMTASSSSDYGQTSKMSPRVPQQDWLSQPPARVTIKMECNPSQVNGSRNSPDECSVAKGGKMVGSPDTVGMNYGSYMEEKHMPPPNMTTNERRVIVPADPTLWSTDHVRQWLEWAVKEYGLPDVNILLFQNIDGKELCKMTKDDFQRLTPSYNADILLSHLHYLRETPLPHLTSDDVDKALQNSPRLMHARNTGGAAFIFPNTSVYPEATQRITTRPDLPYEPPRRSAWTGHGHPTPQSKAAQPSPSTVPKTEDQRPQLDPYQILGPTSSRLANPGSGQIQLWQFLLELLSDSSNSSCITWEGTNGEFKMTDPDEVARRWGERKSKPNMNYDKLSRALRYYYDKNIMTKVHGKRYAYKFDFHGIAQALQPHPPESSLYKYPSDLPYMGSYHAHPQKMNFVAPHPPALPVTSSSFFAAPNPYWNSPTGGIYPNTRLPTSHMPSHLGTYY
Method in brief: as §1

ELF1 = ELF1 (Homo sapiens, UniProt P32519 1-619); details: protein: recombinant; tags: N-terminal GST; dsDNA, one strand shown
Sequence of ELF1 (P32519 whole entry): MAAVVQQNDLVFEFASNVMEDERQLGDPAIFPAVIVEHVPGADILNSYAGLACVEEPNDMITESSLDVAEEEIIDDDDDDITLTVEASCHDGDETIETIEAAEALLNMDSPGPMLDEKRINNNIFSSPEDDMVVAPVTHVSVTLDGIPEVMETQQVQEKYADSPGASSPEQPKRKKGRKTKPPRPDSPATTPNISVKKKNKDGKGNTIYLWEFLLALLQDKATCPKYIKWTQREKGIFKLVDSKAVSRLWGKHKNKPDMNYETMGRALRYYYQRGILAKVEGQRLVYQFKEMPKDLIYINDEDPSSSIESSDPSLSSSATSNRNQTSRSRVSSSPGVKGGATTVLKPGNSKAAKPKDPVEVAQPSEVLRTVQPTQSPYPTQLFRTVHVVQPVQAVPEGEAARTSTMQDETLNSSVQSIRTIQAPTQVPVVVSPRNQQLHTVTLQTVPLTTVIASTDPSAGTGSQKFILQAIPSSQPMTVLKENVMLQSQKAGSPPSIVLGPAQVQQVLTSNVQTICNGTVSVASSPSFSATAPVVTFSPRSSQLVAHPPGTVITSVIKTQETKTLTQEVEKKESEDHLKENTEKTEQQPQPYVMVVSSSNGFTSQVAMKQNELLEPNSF
Method in brief: as §1

EHF = target: T5, EHF (Homo sapiens, UniProt Q9NZC4 1-300); details: protein: recombinant; tags: N-terminal GST; dsDNA, one strand shown
T5 sequence: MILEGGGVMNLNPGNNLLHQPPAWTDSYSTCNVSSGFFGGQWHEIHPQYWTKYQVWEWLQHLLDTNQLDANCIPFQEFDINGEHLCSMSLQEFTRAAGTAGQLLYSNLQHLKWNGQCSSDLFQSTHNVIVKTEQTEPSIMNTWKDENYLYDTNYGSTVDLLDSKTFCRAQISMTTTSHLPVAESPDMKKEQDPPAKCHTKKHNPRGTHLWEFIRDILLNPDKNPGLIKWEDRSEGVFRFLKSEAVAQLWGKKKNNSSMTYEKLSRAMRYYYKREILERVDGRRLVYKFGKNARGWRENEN
Method in brief: as §1

SPI1 = SPI1 (Homo sapiens, UniProt P17947 1-270); details: protein: recombinant; tags: N-terminal GST; dsDNA, one strand shown
Method in brief: as §1

SPIB = SPIB (Homo sapiens, UniProt Q01892 1-262); details: protein: recombinant; tags: N-terminal GST; dsDNA, one strand shown
Sequence of SPIB (Q01892 whole entry): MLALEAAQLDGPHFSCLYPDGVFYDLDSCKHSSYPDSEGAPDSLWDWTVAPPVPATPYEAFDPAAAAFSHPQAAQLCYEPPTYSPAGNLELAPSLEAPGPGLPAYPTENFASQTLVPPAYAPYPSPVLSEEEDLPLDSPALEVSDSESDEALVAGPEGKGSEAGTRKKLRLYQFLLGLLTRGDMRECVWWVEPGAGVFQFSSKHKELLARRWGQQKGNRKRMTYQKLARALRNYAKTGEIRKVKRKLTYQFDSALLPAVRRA
Method in brief: as §1

ELK3 = target: T6, ELK3 (Homo sapiens, UniProt P41970 1-407); details: protein: recombinant; tags: N-terminal GST; dsDNA, one strand shown
T6 sequence: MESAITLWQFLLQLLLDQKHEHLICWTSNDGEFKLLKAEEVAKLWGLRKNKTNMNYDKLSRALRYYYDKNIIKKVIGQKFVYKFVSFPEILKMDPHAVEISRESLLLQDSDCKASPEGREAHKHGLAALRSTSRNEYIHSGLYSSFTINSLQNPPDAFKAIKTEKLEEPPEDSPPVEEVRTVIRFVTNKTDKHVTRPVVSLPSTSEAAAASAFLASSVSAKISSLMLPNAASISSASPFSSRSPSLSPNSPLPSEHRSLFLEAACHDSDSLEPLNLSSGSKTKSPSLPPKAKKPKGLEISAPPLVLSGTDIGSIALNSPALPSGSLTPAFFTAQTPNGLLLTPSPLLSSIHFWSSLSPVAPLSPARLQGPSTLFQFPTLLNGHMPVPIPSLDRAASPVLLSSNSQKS
Method in brief: as §1

FEV = target: T7, FEV (Homo sapiens, UniProt Q99581 1-238); details: protein: recombinant; tags: N-terminal GST; dsDNA, one strand shown
T7 sequence: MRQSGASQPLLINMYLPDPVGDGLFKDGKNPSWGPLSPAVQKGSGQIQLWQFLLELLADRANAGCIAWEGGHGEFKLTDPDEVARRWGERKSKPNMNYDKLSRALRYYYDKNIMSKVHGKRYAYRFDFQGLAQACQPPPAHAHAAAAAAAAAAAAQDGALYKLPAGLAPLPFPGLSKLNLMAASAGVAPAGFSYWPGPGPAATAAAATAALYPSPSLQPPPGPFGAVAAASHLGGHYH
Method in brief: as §1

ETV5 = ETV5 (Homo sapiens, UniProt P41161 1-510); details: protein: recombinant; tags: N-terminal GST; dsDNA, one strand shown
Sequence of ETV5 (P41161 whole entry): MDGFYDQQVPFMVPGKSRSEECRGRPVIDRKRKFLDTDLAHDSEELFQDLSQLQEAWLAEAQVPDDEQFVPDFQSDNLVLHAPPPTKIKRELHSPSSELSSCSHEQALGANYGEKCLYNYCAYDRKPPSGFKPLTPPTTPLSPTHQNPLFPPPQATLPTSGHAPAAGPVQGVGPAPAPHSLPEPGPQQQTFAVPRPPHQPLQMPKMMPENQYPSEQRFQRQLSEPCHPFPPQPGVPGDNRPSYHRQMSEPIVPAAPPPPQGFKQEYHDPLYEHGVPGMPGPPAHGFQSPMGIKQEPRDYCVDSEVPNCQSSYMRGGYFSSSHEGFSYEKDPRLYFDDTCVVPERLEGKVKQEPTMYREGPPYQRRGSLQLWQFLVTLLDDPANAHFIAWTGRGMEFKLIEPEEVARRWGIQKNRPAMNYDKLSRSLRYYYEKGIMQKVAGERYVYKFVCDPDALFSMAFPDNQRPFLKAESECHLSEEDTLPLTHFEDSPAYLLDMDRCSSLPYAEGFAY
Method in brief: as §1

HSF1 = HSF1 (Homo sapiens, UniProt Q00613 1-529); details: protein: recombinant; tags: N-terminal GST; chain copies: 3; dsDNA, one strand shown
Sequence of HSF1 (Q00613 whole entry): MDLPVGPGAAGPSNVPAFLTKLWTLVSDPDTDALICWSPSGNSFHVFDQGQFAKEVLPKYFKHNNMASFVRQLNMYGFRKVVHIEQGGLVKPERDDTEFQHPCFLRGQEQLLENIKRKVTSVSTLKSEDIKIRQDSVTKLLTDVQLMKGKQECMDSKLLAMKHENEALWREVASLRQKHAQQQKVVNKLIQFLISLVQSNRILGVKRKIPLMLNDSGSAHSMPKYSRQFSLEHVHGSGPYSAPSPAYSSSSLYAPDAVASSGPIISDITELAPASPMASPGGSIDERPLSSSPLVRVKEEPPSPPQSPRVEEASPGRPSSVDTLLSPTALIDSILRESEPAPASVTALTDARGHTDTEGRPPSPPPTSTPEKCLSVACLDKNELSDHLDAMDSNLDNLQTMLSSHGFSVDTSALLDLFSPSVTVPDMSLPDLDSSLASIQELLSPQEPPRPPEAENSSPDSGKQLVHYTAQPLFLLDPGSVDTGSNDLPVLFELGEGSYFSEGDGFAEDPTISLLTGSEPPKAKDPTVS
Method in brief: as §1

SPIC = target: T8, SPIC (Homo sapiens, UniProt Q8N5J4 1-248); details: protein: recombinant; tags: N-terminal GST; dsDNA, one strand shown
T8 sequence: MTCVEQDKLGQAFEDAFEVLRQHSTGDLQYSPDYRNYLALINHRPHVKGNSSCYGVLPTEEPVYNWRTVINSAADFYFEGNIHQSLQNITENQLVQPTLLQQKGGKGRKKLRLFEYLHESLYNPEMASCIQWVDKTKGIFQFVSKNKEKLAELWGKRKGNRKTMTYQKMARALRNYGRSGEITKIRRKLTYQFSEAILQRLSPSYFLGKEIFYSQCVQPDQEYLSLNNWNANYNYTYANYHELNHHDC
Method in brief: as §1

ELF4 = ELF4 (Homo sapiens, UniProt Q99607 1-663); details: protein: recombinant; tags: N-terminal GST; dsDNA, one strand shown
Sequence of ELF4 (Q99607 whole entry): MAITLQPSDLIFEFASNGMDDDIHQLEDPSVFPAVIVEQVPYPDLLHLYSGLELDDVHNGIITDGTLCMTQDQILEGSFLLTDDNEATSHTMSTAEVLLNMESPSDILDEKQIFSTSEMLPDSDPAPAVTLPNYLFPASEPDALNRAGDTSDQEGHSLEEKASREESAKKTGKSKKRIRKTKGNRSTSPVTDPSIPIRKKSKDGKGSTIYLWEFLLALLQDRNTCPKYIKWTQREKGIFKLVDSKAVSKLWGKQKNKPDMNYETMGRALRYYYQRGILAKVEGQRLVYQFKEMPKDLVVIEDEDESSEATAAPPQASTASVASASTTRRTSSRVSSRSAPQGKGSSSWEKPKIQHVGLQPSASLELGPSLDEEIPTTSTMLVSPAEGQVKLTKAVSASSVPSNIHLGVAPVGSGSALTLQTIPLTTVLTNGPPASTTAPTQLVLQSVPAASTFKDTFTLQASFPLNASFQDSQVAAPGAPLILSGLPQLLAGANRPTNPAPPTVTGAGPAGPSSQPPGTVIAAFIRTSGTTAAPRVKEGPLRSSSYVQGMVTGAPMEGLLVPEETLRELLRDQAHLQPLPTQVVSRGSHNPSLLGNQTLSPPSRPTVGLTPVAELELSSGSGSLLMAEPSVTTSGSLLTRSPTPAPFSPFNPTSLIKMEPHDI
Method in brief: as §1

ELK4 = target: T9, ELK4 (Homo sapiens, UniProt P28324-2 1-405); details: protein: recombinant; tags: N-terminal GST; dsDNA, one strand shown
T9 sequence: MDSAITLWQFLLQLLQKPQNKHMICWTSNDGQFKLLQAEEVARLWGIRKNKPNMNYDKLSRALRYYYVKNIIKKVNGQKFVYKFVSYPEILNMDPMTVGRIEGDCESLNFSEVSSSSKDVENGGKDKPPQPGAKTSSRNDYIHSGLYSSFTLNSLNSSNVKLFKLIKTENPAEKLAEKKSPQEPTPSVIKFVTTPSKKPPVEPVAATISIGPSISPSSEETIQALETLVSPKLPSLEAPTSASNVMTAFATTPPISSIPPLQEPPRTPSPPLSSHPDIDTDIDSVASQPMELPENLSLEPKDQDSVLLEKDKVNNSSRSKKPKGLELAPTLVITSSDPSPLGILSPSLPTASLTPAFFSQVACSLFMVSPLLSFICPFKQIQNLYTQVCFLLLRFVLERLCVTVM
Method in brief: as §1

ETV2 = target: T10, ETV2 (Homo sapiens, UniProt O00321 1-342); details: protein: recombinant; tags: N-terminal GST; dsDNA, one strand shown
T10 sequence: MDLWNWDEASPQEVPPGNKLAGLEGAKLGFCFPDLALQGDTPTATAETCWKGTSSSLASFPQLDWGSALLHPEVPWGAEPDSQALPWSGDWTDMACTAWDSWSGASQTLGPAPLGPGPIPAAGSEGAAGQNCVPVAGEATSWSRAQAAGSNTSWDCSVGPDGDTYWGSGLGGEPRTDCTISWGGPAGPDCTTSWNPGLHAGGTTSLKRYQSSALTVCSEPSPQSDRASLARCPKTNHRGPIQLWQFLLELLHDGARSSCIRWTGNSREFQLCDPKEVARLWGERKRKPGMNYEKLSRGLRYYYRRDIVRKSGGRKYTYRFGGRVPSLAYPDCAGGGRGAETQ
Method in brief: as §1

ELF3 = target: T11, ELF3 (Homo sapiens, UniProt P78545 1-371); details: protein: recombinant; tags: N-terminal GST; dsDNA, one strand shown
T11 sequence: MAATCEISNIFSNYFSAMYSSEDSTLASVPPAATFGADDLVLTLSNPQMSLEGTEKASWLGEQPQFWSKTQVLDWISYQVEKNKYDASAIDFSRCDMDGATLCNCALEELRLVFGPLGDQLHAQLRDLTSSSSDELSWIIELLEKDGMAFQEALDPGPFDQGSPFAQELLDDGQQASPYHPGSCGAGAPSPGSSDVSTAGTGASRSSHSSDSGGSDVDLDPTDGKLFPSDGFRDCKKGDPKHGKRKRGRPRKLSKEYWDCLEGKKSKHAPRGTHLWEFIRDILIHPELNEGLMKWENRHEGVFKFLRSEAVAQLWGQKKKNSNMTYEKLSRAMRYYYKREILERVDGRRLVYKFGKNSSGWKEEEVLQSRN
Method in brief: as §1

CRX = CRX (Homo sapiens, UniProt O43186 1-299); details: protein: recombinant; tags: N-terminal GST; dsDNA, one strand shown
Sequence of CRX (O43186 whole entry): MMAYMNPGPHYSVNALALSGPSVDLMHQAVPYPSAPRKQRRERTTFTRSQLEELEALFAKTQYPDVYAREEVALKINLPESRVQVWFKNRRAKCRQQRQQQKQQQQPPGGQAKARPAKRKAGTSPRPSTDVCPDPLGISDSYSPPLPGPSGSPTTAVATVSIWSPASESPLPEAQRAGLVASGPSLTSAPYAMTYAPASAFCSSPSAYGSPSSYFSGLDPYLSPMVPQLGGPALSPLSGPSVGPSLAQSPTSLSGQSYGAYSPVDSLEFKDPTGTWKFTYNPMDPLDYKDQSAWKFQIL
Method in brief: as §1

ETV1 = ETV1 (Homo sapiens, UniProt P50549 1-477); details: protein: recombinant; tags: N-terminal GST; dsDNA, one strand shown
Sequence of ETV1 (P50549 whole entry): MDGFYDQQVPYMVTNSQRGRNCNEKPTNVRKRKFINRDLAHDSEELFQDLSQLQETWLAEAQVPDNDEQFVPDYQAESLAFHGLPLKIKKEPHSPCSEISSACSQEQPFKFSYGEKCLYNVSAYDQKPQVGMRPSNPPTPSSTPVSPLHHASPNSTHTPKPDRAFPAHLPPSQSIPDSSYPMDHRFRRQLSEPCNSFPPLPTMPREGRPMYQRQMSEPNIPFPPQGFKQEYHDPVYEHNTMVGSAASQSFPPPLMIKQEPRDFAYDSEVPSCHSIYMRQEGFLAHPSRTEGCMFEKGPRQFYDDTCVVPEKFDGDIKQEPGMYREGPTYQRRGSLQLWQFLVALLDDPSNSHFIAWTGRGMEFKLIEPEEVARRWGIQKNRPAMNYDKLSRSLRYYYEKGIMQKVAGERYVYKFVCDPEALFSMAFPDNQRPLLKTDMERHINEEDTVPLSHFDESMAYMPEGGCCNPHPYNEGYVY
Method in brief: as §1

With ATAGTT the binding signal (FLI1) was 1.18 fold enrichment (6-mer frequency, TF over GST control), the binding signal (ELK1) was 1.16 fold enrichment (6-mer frequency, TF over GST control) and the binding signal (GABPA) was 1.16 fold enrichment (6-mer frequency, TF over GST control). The binding signal (ERG) was 1.18 fold enrichment (6-mer frequency, TF over GST control), the binding signal (ELF1) was 1.16 fold enrichment (6-mer frequency, TF over GST control) and the binding signal (EHF) was 1.18 fold enrichment (6-mer frequency, TF over GST control). The binding signal (SPI1) was 1.11 fold enrichment (6-mer frequency, TF over GST control), the binding signal (SPIB) was 1.2 fold enrichment (6-mer frequency, TF over GST control) and the binding signal (ELK3) was 1.11 fold enrichment (6-mer frequency, TF over GST control). The binding signal (FEV) was 1.11 fold enrichment (6-mer frequency, TF over GST control), the binding signal (ETV5) was 1.25 fold enrichment (6-mer frequency, TF over GST control) and the binding signal (HSF1) was 1.15 fold enrichment (6-mer frequency, TF over GST control). The binding signal (SPIC) was 1.14 fold enrichment (6-mer frequency, TF over GST control), the binding signal (ELF4) was 1.18 fold enrichment (6-mer frequency, TF over GST control) and the binding signal (ELK4) was 1.39 fold enrichment (6-mer frequency, TF over GST control). For the same sequence, the binding signal (ETV2) was 1.14 fold enrichment (6-mer frequency, TF over GST control), the binding signal (ELF3) was 1.29 fold enrichment (6-mer frequency, TF over GST control) and the binding signal (CRX) was 1.1 fold enrichment (6-mer frequency, TF over GST control). The binding signal (ETV1) was 1.11 fold enrichment (6-mer frequency, TF over GST control).
